In PubChem BioAssay (NCATS) one finds Potency data, which are given here for 17 molecules.

Each structure is given as a SMILES string. Results filed as inconclusive are left out. The source made the active and inactive calls. Calls follow the shape of the dose curve; as a rule, active = well fitted curve in the direction sought with a large enough effect; inconclusive = small, poorly fitted or top-dose-only effect, or another doubt; inactive = no such curve, though single readings can be large; an effect the other way counts as inactive or inconclusive.

A short description of assay [1]: qHTS of pediatric cancer cell lines to identify multiple opportunities for drug repurposing: Primary screen for Rh30 cells (AID 1347107). Also: nearly all actives have a fitted effect of over 75% in size. Also: potency is read from the fitted curve at half-maximal effect. The method, boiled down: (§1)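 Viability after 48 h compound treatment at 37C, 500-1,000 cells/well, read as ATP luminescence with CellTiter-Glo. Primary screens used 11-point (MIPE, 0.78 nM-46 µM) or 8-point (NPC, 0.59 nM-46 µM) final concentrations; follow-up screens used 11-point dilutions.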
Background: Quantitative high-throughput screening tests each substance at several concentrations.

A short description of assay [2]: qHTS of pediatric cancer cell lines to identify multiple opportunities for drug repurposing: Primary screen for Rh41 cells (AID 1347108). Also: nearly all actives have a fitted effect of over 70% in size. Also: potency is read from the fitted curve at half-maximal effect. The method, boiled down:
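Quantitative HTS format: each compound titrated (MIPE 11 points from 0.78 nM, NPC 8 points from 0.59 nM) onto cells plated 5 hours earlier. After 48 h at 37 degrees C, CellTiter-Glo luminescence was recorded.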

Assay [3] in a line: qHTS of pediatric cancer cell lines to identify multiple opportunities for drug repurposing: Confirmatory screen for A673 cells (AID 1347110).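 Also: cells exposed to compound for 48 h before the viability read; nearly all actives have a fitted effect of over 65% in size.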 Also: potency is read from the fitted curve at half-maximal effect. In short, it runs like this: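 Forty-eight-hour viability assay. Follow-up compounds ran at 11-point dilutions; positive control bortezomib at 2.3 uM final, neutral control DMSO.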
Assay [4] in a line: qHTS of pediatric cancer cell lines to identify multiple opportunities for drug repurposing: Confirmatory screen for LAN-5 cells (AID 1347113). Also: nearly all actives have a fitted effect of over 65% in size. Also: potency is read from the fitted curve at half-maximal effect. In short, it runs like this:
as §1

The nature of assay [5]: qHTS of pediatric cancer cell lines to identify multiple opportunities for drug repurposing: Confirmatory screen for BT-37 cells (AID 1347117). Also: nearly all actives have a fitted effect of over 55% in size. Also: potency is read from the fitted curve at half-maximal effect. The method, boiled down: as §1
A short description of assay [6]: qHTS of pediatric cancer cell lines to identify multiple opportunities for drug repurposing: Confirmatory screen for control Hh wild type fibroblast cells (AID 1347121). Also: nearly all actives have a fitted effect of over 70% in size. Also: potency is read from the fitted curve at half-maximal effect. The method, boiled down:
as §1

Assay [7] is described as follows: qHTS of pediatric cancer cell lines to identify multiple opportunities for drug repurposing: Confirmatory screen for U-2 OS cells (AID 1347122). Also: nearly all actives have a fitted effect of over 65% in size. Also: potency is read from the fitted curve at half-maximal effect. In short, it runs like this:
as §1

The nature of assay [8]: qHTS of pediatric cancer cell lines to identify multiple opportunities for drug repurposing: Confirmatory screen for RD cells (AID 1347124).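 Also: cells exposed to compound for 48 h before viability readout; nearly all actives have a fitted effect of over 65% in size.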 Also: potency is read from the fitted curve at half-maximal effect. In short, it runs like this: as §1
Assay [9] can be described thus: qHTS of pediatric cancer cell lines to identify multiple opportunities for drug repurposing: Confirmatory screen for Rh18 cells (AID 1347125). Also: nearly all actives have a fitted effect of over 55% in size. Also: potency is read from the fitted curve at half-maximal effect. The method, boiled down: as §1
Assay [10] is described as follows: qHTS of pediatric cancer cell lines to identify multiple opportunities for drug repurposing: Confirmatory screen for Rh30 cells (AID 1347126). Also: nearly all actives have a fitted effect of over 55% in size. Also: potency is read from the fitted curve at half-maximal effect. In short, it runs like this:
as §1

A short description of assay [11]: qHTS of pediatric cancer cell lines to identify multiple opportunities for drug repurposing: Confirmatory screen for Saos-2 cells (AID 1347127). Also: nearly all actives have a fitted effect of over 60% in size. Also: potency is read from the fitted curve at half-maximal effect. In short, it runs like this: as §1
Assay [12] is described as follows: qHTS of pediatric cancer cell lines to identify multiple opportunities for drug repurposing: Confirmatory screen for OHS-50 cells (AID 1347128).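 Also: compound exposure lasted 48 h at 37 degrees C; nearly all actives have a fitted effect of over 55% in size.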 Also: potency is read from the fitted curve at half-maximal effect. The method, boiled down:
as §1

A short description of assay [13]: qHTS of pediatric cancer cell lines to identify multiple opportunities for drug repurposing: Confirmatory screen for SK-N-SH cells (AID 1347129).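 Also: cells exposed to compound for 48 h before viability read; nearly all actives have a fitted effect of over 60% in size.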 Also: potency is read from the fitted curve at half-maximal effect. In short, it runs like this: as §1
Assay [14] in a line: qHTS of pediatric cancer cell lines to identify multiple opportunities for drug repurposing: Confirmatory screen for SJ-GBM2 cells (AID 1347116). Also: potency is read from the fitted curve at half-maximal effect; nearly all actives have a fitted effect of over 60% in size. The method, boiled down: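 Viability measured as metabolically active cells via CellTiter-Glo luminescence following 48 hours of compound exposure, 11-point dilutions in confirmatory testing. 500-1,000 cells/well plated 5 hours before dosing; controls were DMSO and 2.3 µM bortezomib.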

The nature of assay [15]: qHTS of pediatric cancer cell lines to identify multiple opportunities for drug repurposing: Confirmatory screen for TC32 cells (AID 1347118). In short, it runs like this:
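Luminescent CellTiter-Glo read-out of metabolically active TC32 cells after 48 h compound exposure. Primary: MIPE 11-point, 0.78 nM–46 µM; NPC 8-point, 0.59 nM–46 µM. Confirmatory: 11-point dilutions.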

Assay [16] can be described thus: qHTS of pediatric cancer cell lines to identify multiple opportunities for drug repurposing: Confirmatory screen for MG 63 (6-TG R) cells (AID 1347119). In short, it runs like this:
as §1

Assay [17] in a line: qHTS of pediatric cancer cell lines to identify multiple opportunities for drug repurposing: Confirmatory screen for Rh41 cells (AID 1347123). Also: potency is read from the fitted curve at half-maximal effect; nearly all actives have a fitted effect of over 60% in size. In short, it runs like this:
as §1

Assay [18] in a line: qHTS of pediatric cancer cell lines to identify multiple opportunities for drug repurposing: Confirmatory screen for NB1643 cells (AID 1347109). Also: potency is read from the fitted curve at half-maximal effect; nearly all actives have a fitted effect of over 45% in size. In short, it runs like this: as §1
The target in a further assay is Furin (Homo sapiens) (UniProt P09958). The experiment in a line: Furin counterscreen qHTS for Zika virus inhibitors (AID 1347149).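 Also: purified recombinant full-length human furin enzyme at 5 nM; fluorescence gain from furin cutting a BOC-RVRR-AMC peptide substrate over 15 min; top concentration of the series differs between compounds; nearly all actives have a fitted effect of over 70% in size.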 The method, boiled down:
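Fluorogenic cleavage of BOC-RVRR-AMC (2 microM final, Km ~15 µM) was monitored (ex 340, em 450 nm) at 37C after 15 min RT preincubation of 5 nM furin with compounds in HEPES pH 7.0 buffer with CaCl2 and Triton X-100. Percent inhibition was fitted to a 4-parameter Hill curve.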

For assay [19], the target named is N-terminal Xaa-Pro-Lys N-methyltransferase 1 (Homo sapiens) (UniProt Q9BV86). The experiment in a line: qHTS Assay for Inhibitors of N-terminal methyltransferase 1 (NTMT1): LOPAC validation of the NTMT1 SAHH-coupled ThioGlo3 Assay (AID 1347143).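 Also: SAH from peptide methylation measured as thiol fluorescence via SAHH coupling and ThioGlo3; potency is read from the fitted curve at half-maximal effect; nearly all actives have a fitted effect of over 70% in size.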 In short, it runs like this: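 Recombinant human NTMT1 (125nM) was pre-incubated 1 min at room temperature with compounds over a concentration range, then a mix of 100uM SAM, 10uM SAHH and 15uM ThioGlo3 (concentrations in added reagent) was added. ThioGlo3 fluorescence (ex 340/em 450nm) after 30 min was normalized to the initial reading.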
N-terminal Xaa-Pro-Lys N-methyltransferase 1 (Homo sapiens), sequence (Q9BV86 whole entry, looked up): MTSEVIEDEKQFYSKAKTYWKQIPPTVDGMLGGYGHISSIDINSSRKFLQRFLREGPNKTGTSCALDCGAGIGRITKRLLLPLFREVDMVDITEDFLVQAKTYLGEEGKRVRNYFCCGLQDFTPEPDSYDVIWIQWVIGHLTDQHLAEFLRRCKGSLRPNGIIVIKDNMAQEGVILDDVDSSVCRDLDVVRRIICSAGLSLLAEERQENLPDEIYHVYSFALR

Furin (Homo sapiens), sequence (P09958 whole entry, looked up): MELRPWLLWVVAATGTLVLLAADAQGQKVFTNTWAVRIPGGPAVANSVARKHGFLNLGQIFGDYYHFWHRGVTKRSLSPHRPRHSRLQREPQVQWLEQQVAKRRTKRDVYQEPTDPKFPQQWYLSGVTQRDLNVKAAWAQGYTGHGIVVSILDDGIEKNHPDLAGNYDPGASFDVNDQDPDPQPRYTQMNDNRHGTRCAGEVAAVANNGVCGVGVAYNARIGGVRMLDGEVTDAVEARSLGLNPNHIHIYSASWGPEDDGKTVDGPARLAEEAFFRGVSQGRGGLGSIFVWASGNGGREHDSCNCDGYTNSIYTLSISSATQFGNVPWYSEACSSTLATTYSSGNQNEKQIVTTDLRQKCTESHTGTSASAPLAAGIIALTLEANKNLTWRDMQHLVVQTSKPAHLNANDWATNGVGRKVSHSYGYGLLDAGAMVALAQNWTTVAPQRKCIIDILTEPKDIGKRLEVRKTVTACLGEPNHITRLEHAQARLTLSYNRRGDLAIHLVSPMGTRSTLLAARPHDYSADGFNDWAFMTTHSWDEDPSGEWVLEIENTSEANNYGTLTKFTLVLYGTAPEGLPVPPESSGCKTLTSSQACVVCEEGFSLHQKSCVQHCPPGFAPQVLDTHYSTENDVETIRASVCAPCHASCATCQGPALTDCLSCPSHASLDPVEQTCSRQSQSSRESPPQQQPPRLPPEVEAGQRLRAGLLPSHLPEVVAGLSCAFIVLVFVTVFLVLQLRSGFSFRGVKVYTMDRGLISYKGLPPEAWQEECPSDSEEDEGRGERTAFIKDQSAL

As for `CCCCCCCCCC(CC)c1ccc(S(=O)(=O)O)cc1` (centres undefined), the Potency entry in assay [1] and in assay [2] was “inactive” throughout.

Consider `O=C(O)CCCOc1ccc(Cl)cc1Cl`, for which the Potency entry in assay [1], in assay [2], in assay [3], in assay [4], in [5] and in assay [6] was “inactive” in each case. Further, the Potency result in assay [7], in assay [8], in assay [9], in assay [10], in assay [11] and in [12] was “inactive” throughout. The Potency result in assay [13] was “inactive”.

Consider `CC(C)[C@]12O[C@@H]1[C@@H]1O[C@]13[C@]1(O[C@H]1C[C@@H]1C4=C(CC[C@@]13C)C(=O)OC4)[C@H]2O`, for which the Potency result in assay [1] and in assay [6] was “inactive” throughout. In addition, the Potency in assay [2] was 52600 nM (active); in assay [3], 92.8 nM (active); in assay [4] it was 147 nM (active); in assay [14], 65.7 nM (active); in assay [5], 36.9 nM (active); in assay [15], 73.7 nM (active). For the same molecule, the Potency in assay [16] was 32.9 nM (active); in assay [7] it was 73.7 nM (active); in assay [17], 26.1 nM (active); in assay [8], 52.2 nM (active); in assay [9] it was 82.7 nM (active); in assay [11], 46.5 nM (active). The figures for the Potency in [12] and in [13] were 104 nM (active) and 148 nM (active), respectively.

For `CC1=C(O)C(=O)C=C2C1=CC=C1[C@@]2(C)CC[C@@]2(C)[C@@H]3C[C@](C)(C(=O)O)CC[C@]3(C)CC[C@]12C`, the Potency is 4690 nM (active) in assay [1]; 1480 nM (active) in assay [2]; 2080 nM (active) in assay [18]; 1310 nM (active) in [3]; 1850 nM (active) in assay [4]; 2610 nM (active) in [14]. The Potency was 4650 nM (active) in assay [5]; 1310 nM (active) in [15]; 2330 nM (active) in assay [16]; 4140 nM (active) in assay [6]; 928 nM (active) in assay [7]; 1470 nM (active) in [17]. Further, the Potency in assay [8] is 1170 nM (active); in assay [9], 2330 nM (active); in assay [10], 1850 nM (active); in [11] it was 3290 nM (active); in assay [12], 2610 nM (active); in assay [13] it was 2960 nM (active). In the assay with Furin (Homo sapiens), the Potency result is “inactive”.

As to `O=C(O)C(Cl)Cl`, the Potency result in [1] and in [2] was “inactive” in each case.

Consider `COc1ccc2c(c[n+](C)c3c4cc5c(cc4ccc23)OCO5)c1OC`, for which the Potency was 20900 nM (active) in [1], 10500 nM (active) in assay [2] and 25100 nM (active) in assay [19].

`C[C@](O)(COc1ccc(C#N)cc1)C(=O)Nc1ccc(C#N)c(C(F)(F)F)c1`: the Potency entry in [1] and in assay [2] was “inactive” throughout.

Take `C[C@@H]1[C@H](O)[C@@H](C)C=CC=CCCC=CC=CC=CC=C[C@H](O[C@H]2O[C@@H](C)[C@H](O)[C@@H](N)[C@@H]2O)CC2O[C@](O)(C[C@@H](O)[C@H](O)CC[C@@H](O)C[C@@H](O)C[C@@H](O)CC(=O)O[C@H]1C)C[C@H](O)[C@H]2C(=O)O`: the Potency entry in [1] and in assay [2] was “inactive” throughout.

For the molecule `C[C@]12COC(=O)C[C@@H]1CC[C@@H]1[C@H]2CC[C@@]2(C)[C@H]1CC[C@]2(C)O`, the Potency result in assay [1] and in [2] was “inactive” in each case.

`O=S(=O)(O)C(F)(F)C(F)(F)C(F)(F)C(F)(F)F`: the Potency result in [1] and in assay [2] was “inactive” in each case.

For the molecule `CCN1CCN(C(=O)Cc2ccc(Nc3ncc(F)c(Nc4ccc(C(=O)Nc5ccccc5Cl)cc4)n3)cc2)CC1`, the Potency in assay [1] is 23500 nM (active); in assay [2], 18700 nM (active).

For the molecule `CO[C@H]1CCC(O[C@H]2C[C@H]([C@]3(C)CC[C@]4(C[C@H](O)[C@@H](C)[C@@H]([C@@H](C)C=C(C)C(=O)[C@H](C)C[C@H](C)C(=O)O)O4)O3)O[C@]3(O[C@@H]([C@H]4O[C@@](O)(CO)[C@H](C)C[C@H]4C)C[C@H]3C)[C@H]2C)O[C@H]1C` (some centres undefined), the Potency in assay [1] is 3720 nM (active); in [2], 1870 nM (active); in assay [18], 2930 nM (active); in [3], 1850 nM (active); in [4], 2330 nM (active); in [16], 2080 nM (active). Moreover, the Potency in assay [7] was 5220 nM (active); in [17] it was 1470 nM (active); in assay [12], 2610 nM (active); in [13] it was 5260 nM (active). For the same molecule, the Potency entry in assay [8] and in assay [10] was “inactive” throughout.

With `C[C@@H]1CC[C@@]2(OC1)O[C@H]1C[C@H]3[C@@H]4CC=C5C[C@@H](O[C@@H]6O[C@H](CO)[C@@H](O[C@@H]7O[C@@H](C)[C@H](O)[C@@H](O)[C@@H]7O)[C@H](O)[C@@H]6O[C@@H]6O[C@@H](C)[C@H](O)[C@@H](O)[C@@H]6O)CC[C@]5(C)[C@@H]4CC[C@]3(C)[C@@H]1[C@H]2C`, the Potency was 11800 nM (active) in assay [1]; 14800 nM (active) in assay [2]; 4140 nM (active) in assay [18]; 6570 nM (active) in [3]; 4650 nM (active) in assay [4]; 5220 nM (active) in [5]. Also, the Potency was 4140 nM (active) in assay [15]; 2610 nM (active) in assay [16]; 13100 nM (active) in assay [6]; 10400 nM (active) in [9]; 4140 nM (active) in assay [10]; 5220 nM (active) in assay [11]. The Potency in assay [12] was 5220 nM (active); in assay [13], 16600 nM (active).

With `COCCOCCO`, the Potency result in assay [1] and in assay [2] was “inactive” throughout.

On to `Fc1cc(Br)ccc1CBr`, for which the Potency result in assay [1] and in assay [2] was “inactive” each time.

On to `Nc1ccc(Cl)cc1`, for which the Potency result in [1] and in assay [2] was “inactive” each time.

Regarding `C=CCON=C(C[C@H]1O[C@@H]2O[C@]3(C)CC[C@@H]4[C@H](C)CC[C@@H]([C@H]1C)[C@@]24OO3)[C@H]1O[C@@H]2O[C@]3(C)CC[C@H]4[C@H](C)CC[C@@H]([C@@H]1C)[C@@]24OO3`, the Potency entry in [1] and in assay [13] was “inactive” in each case. Also, the Potency in assay [2] was 469 nM (active); in [18], 414 nM (active); in assay [4], 522 nM (active); in assay [5], 147 nM (active); in [17], 52.2 nM (active).
